Data from PubChem BioAssay.
Where “and” joins values, the source holds several entries; their conditions need not be identical. Equal values may be shown once. For some assays here: Entries with a potency or affinity are not part of this list. Calls of active or inactive are those of the source. Unless noted, how the calls were made is not given here.

Key:
[1] = antimalarial activity against Dd2 strain (AID 2302;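 active means growth inhibition above 50% at the single 2 µM test dose, taken to imply half-maximal potency below 2 µM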;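 further: 0% = DMSO untreated growth and 100% = chloroquine plus artemisinin killed control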); conditions: P. falciparum Dd2 in RBCs, LDH growth readout, 72 h; at 2 µM; active compounds read high
[2] = HepG2 cytotoxicity, primary screen, cytotoxicity control for P. falciparum antimalarial project, cell-based, ATP luminescence (AID 2303;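 active means inhibition above 50%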;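 further: 0% = DMSO wells and 100% = digitonin-killed cells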); conditions: HepG2 viability, 24-48 h, at 10 µM, active compounds read high
[3] = biological target: L-lactate dehydrogenase (Plasmodium falciparum (isolate CDC / Honduras)) (UniProt Q27743); assay: PfLDH activity inhibition – cell lysate, 3D7 strain, counter-screen for P. falciparum growth inhibition project (AID 2304);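 further: 0% = vehicle and 100% = reference inhibitor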; conditions: P. falciparum 3D7 crude extract, LDH APAD/NBT absorbance; at 2 µM; active compounds read high
[4] = inhibition of 3D7 malaria parasite growth – strain 3D7 (AID 2306);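 further: 0% = DMSO wells and 100% = chloroquine plus artemisinin control wells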; conditions: P. falciparum 3D7 erythrocytic growth, LDH absorbance, 72 h; at 2 µM; active compounds read high
[5] = biological target: Calcium-dependent protein kinase 1 (Plasmodium falciparum (isolate 3D7)) (UniProt P62344); assay: PfCDPK1 kinase inhibitors, biochemical, TCAMS library (AID 1159585; cut-off not given, nearly all actives have IC50 up to about 0.98 µM;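 further: inhibitors leave more ATP so luminescence rises with inhibition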); conditions: recombinant PfCDPK1, Kinase-Glo ATP depletion luminescence
[6] = biological target: Plasmodium falciparum protein kinase 6 (PK6, PF3D7_1337100) (UniProt Q8IDW1); assay: PfPK6 kinase inhibitors, biochemical, TCAMS library (AID 1159586); conditions: recombinant PfPK6, Kinase-Glo ATP depletion luminescence
[7] = biological target: Protein kinase 7 (PK7), Plasmodium falciparum 3D7 (PF3D7_0213400) (UniProt Q7YTF7); assay: inhibition of Plasmodium PK7 catalytic activity – biochemical, TCAMS antimalarial set, Kinase-Glo luminescence (AID 1159587); conditions: recombinant PfPK7, Kinase-Glo ATP depletion luminescence
[8] = biological target: Calcium-dependent protein kinase 4 (Plasmodium falciparum (isolate 3D7)) (UniProt Q8IBS5); assay: PfCDPK4 kinase inhibitors, biochemical, TCAMS library (AID 1159588; cut-off not given, nearly all actives have IC50 up to about 0.91 µM); conditions: recombinant PfCDPK4, Kinase-Glo ATP depletion luminescence
Chain of Calcium-dependent protein kinase 4 (Plasmodium falciparum (isolate 3D7)) (Q8IBS5 whole entry, looked up): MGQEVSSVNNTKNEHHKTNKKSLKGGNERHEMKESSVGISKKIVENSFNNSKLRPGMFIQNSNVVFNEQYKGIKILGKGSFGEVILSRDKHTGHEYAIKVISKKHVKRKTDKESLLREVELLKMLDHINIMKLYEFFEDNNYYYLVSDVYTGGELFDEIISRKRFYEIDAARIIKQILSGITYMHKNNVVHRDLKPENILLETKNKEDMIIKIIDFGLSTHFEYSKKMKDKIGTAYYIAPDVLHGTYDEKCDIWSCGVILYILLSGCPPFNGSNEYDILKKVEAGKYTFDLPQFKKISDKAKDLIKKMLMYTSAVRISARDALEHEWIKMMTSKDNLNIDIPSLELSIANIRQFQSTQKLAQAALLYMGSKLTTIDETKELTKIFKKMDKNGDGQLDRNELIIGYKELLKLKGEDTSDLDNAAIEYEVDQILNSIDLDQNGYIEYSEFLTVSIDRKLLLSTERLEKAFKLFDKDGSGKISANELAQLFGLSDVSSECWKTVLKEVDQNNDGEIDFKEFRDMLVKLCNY

Chain of Protein kinase 7 (PK7), Plasmodium falciparum 3D7 (PF3D7_0213400) (Q7YTF7 1-343): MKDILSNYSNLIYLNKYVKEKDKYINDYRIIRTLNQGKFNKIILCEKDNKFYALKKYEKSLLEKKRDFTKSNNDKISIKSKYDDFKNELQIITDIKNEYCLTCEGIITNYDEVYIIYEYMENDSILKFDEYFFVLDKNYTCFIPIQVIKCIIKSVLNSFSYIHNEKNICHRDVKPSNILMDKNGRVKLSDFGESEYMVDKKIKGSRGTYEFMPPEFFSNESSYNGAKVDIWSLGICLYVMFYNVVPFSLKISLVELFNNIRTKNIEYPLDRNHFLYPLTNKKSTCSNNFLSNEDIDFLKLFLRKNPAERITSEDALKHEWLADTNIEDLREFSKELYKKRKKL
Chain of Calcium-dependent protein kinase 1 (Plasmodium falciparum (isolate 3D7)) (P62344 whole entry, looked up): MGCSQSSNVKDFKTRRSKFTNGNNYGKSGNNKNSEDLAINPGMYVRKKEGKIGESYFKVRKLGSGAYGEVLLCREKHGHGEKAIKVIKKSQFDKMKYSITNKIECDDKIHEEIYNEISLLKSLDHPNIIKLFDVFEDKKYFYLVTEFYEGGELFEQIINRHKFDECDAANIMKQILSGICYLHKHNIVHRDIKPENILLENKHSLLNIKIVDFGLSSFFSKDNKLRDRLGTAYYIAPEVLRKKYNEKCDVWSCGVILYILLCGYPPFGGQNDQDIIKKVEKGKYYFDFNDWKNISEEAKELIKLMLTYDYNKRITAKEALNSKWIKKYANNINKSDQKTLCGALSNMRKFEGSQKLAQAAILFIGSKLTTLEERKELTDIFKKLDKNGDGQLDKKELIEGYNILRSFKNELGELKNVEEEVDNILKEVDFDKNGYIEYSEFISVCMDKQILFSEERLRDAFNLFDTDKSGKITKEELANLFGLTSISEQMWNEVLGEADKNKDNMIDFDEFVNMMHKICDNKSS
Chain of L-lactate dehydrogenase (Plasmodium falciparum (isolate CDC / Honduras)) (Q27743 whole entry, looked up): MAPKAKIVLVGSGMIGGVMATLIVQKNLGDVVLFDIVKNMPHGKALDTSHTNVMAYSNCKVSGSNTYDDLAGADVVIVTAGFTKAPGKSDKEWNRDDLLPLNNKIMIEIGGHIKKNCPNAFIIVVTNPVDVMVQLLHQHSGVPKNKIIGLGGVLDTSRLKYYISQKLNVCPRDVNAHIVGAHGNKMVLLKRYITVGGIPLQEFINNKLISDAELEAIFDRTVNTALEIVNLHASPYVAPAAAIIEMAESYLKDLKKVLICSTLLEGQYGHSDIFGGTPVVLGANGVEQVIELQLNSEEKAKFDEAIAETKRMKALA
Chain of Plasmodium falciparum protein kinase 6 (PK6, PF3D7_1337100) (Q8IDW1 1-305): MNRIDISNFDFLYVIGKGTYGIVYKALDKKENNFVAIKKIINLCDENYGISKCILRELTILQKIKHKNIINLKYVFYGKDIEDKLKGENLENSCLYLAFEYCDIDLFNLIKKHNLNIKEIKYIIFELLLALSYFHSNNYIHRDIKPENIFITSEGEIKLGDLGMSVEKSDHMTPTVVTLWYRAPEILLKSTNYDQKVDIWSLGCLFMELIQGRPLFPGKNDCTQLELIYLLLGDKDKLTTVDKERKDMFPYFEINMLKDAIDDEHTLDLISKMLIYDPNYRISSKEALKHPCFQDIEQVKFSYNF

CSc1ccc(C[C@@H](C)NC[C@H](O)c2cccc(Cl)c2)cc1
active: growth inhibition [1] 96% | growth inhibition [4] 97%
inactive: inhibition [2] 8% | inhibition [3] 2% | outcome [5] | outcome [6] | outcome [7] | outcome [8]

O=C(NC1CCC(CN2CCC(c3c[nH]c4ccccc34)CC2)CC1)c1cc(-c2ccccc2)c(C(F)(F)F)s1 (stereo not given)
active: growth inhibition [1] 101% | inhibition [2] 55% | growth inhibition [4] 100%
inactive: inhibition [3] 2% | outcome [5] | outcome [6] | outcome [7] | outcome [8]

O=C(/C=C/c1ccc(Cl)c(Cl)c1)NC1CCC(N2CCC(c3c[nH]c4ccccc34)CC2)CC1 (stereo not given)
active: growth inhibition [1] 69% | growth inhibition [4] 100%
inactive: inhibition [2] 41% | inhibition [3] 7% | outcome [5] | outcome [6] | outcome [7] | outcome [8]

COC(=O)c1ccc(CC(C)NCC(O)c2cc(Cl)c(N)c(Cl)c2)cc1 (stereo not given)
inactive: inhibition [2] -2% | inhibition [3] -7% | outcome [5] | outcome [6] | outcome [7] | outcome [8]
active: growth inhibition [1] 66% | growth inhibition [4] 91%

O=C(/C=C/c1ccc(O)cc1)NC1CCC(CN2CCC(c3c[nH]c4ccccc34)CC2)CC1 (stereo not given)
active: growth inhibition [1] 51% | growth inhibition [4] 99%
inactive: inhibition [2] 21% | inhibition [3] -7% | outcome [5] | outcome [6] | outcome [7] | outcome [8]

CC(C)n1ncc2c(C(=O)Nc3ccc(C#N)c(Cl)c3)cc(C3CC3)nc21
inactive: growth inhibition [1] 15% | inhibition [2] 20% | inhibition [3] 2% | outcome [5] | outcome [6] | outcome [7] | outcome [8]
active: growth inhibition [4] 93%

CC(C)CNCc1ccc(-c2ccc(CN(C(=O)NC3CCCCC3)C3CCN(Cc4ccccc4)CC3)cc2)cc1
inactive: inhibition [2] 39% | inhibition [3] -1% | outcome [5] | outcome [6] | outcome [7] | outcome [8]
active: growth inhibition [1] 88% | growth inhibition [4] 101%

O=C(Cc1cc(=O)oc2cc(O)ccc12)NC1CCC(CN2CCC(c3c[nH]c4ccccc34)CC2)CC1 (stereo not given)
active: growth inhibition [4] 96%
inactive: growth inhibition [1] -10% | inhibition [2] 5% | inhibition [3] -1% | outcome [5] | outcome [6] | outcome [7] | outcome [8]

COc1ccc2[nH]cc(C3=CCN(C[C@H]4C[C@@H]4C(=O)c4ccccc4)CC3)c2n1
inactive: inhibition [2] 22% | inhibition [3] -8% | outcome [5] | outcome [6] | outcome [7] | outcome [8]
active: growth inhibition [1] 93% | growth inhibition [4] 95%

O=C(C=Cc1ccc(F)c(Br)c1)NC1CCC(CN2CCC(c3c[nH]c4ccccc34)CC2)CC1 (stereo not given)
active: growth inhibition [1] 67% and 50% | growth inhibition [4] 103% and 102%
inactive: inhibition [2] 39% and 28% | inhibition [3] 2% and 5% | outcome [5] | outcome [6] | outcome [7] | outcome [8]
